According to PubChem BioAssay (Tox21):
“And” between values parts separate entries of the source, which are not always exact repeats. Equal entries are not always repeated. Results filed as inconclusive are left out. Some structures have more than one record in an assay (separate samples or runs), and their calls can disagree. The source made the active and inactive calls. Unless noted, the call rests on the fitted dose curve; in most records, active means well fitted curve in the direction sought with a large enough effect in the repeat runs; inconclusive means weak or mixed curves; inactive means no such curve, though single readings can be large; an effect the other way counts as inactive or inconclusive.

How the values were obtained:
[1] = molecular target: Peroxisome proliferator-activated receptor delta (Homo sapiens) (UniProt Q03181); experiment: qHTS assay to identify small molecule agonists of the peroxisome proliferator-activated receptor delta (PPARd) signaling pathway (AID 743212; calls by dose curve; further: potency means the concentration at half of the fitted maximal effect)
Summary of the method: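 A PPARd-bla HEK293H line with beta-lactamase under an Upstream Activator Sequence is treated with compounds at 37 C. Substrate loading for 2 h at room temperature precedes the fluorescence measurement.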

[2] = qHTS assay to identify small molecule antagonists of the peroxisome proliferator-activated receptor delta (PPARd) signaling pathway - cell viability counter screen (AID 743213); further: nearly all actives have a fitted effect of over 50% in size; further: potency means the concentration at half of the fitted maximal effect
Summary of the method: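 Agonist-stimulated (L165041, 300 nM final) HEK293H PPARd UAS-bla cells are exposed to compounds for 17 h at 37 C, and ATP-based luminescence (CellTiter-Glo) from the same wells reports cytotoxicity.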

[3] = qHTS assay to identify small molecule agonists of the farnesoid-X-receptor (FXR) signaling pathway - cell viability counter screen (AID 743218); further: nearly all actives have a fitted effect of over 45% in size; further: potency means the concentration at half of the fitted maximal effect
Summary of the method: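 In GeneBLAzer FXR-UAS-bla HEK 293T cells, compounds act for 16 h at 37 C. Cell viability is then scored in the reporter wells by CellTiter-Glo, 30 min at RT, luminescence.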

[4] = molecular target: Bile acid receptor (Homo sapiens) (UniProt Q96RI1); experiment: qHTS assay to identify small molecule agonists of the farnesoid-X-receptor (FXR) signaling pathway (AID 743220; active means well fitted activation curve with a large enough effect in the signal ratio in the repeat runs, not every such curve was filed as active; the % refers to the signal ratio)
Summary of the method: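 Beta-lactamase reporter under UAS control in GeneBLAzer FXR HEK 293T cells (5000/well) measured with LiveBLAzer FRET substrate after 2 h at room temperature. Compound exposure lasted 16 h at 37C.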

[5] = qHTS assay to identify small molecule antagonists of the farnesoid-X-receptor (FXR) signaling pathway - cell viability counter screen (AID 743221; active means well fitted cell-killing curve with a large enough effect in the repeat runs, not every such curve was filed as active; further: nearly all actives have a fitted effect of over 50% in size; further: potency means the concentration at half of the fitted maximal effect)
Summary of the method: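 HEK 293T FXR-bla cells, 5 h pre-incubation; compound + CDCA 50 uM final, 16 h, 37 C; beta-lactamase FRET read first, then CellTiter-Glo luminescence, 30 min RT.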

[6] = qHTS assay to identify small molecule agonists of the vitamin D receptor (VDR) signaling pathway - cell viability counter screen (AID 743224); further: nearly all actives have a fitted effect of over 50% in size; further: potency means the concentration at half of the fitted maximal effect
Summary of the method: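 VDR-bla cell line, quantitative HTS format; 16 h compound incubation (37C, 5% CO2); ATP-based CellTiter-Glo luminescence measured in the reporter assay wells.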

[7] = molecular target: Vitamin D3 receptor (Homo sapiens) (UniProt P11473); experiment: qHTS assay to identify small molecule agonists of the vitamin D receptor (VDR) signaling pathway (AID 743222; calls by dose curve)
Summary of the method: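 Agonist activity measured in VDR-bla reporter cells. Exposure 16 h, 37C, 5% CO2; detection by B/G FRET substrate, 2 h RT.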

[8] = molecular target: Vitamin D3 receptor (Homo sapiens) (UniProt P11473); experiment: qHTS assay to identify small molecule antagonists of the vitamin D receptor (VDR) signaling pathway (AID 743223; active means well fitted inhibition curve with a large enough effect in the signal ratio in the repeat runs, not every such curve was filed as active; the % refers to the signal ratio)
Summary of the method: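 Beta-lactamase reporter read-out: FRET substrate fluorescence after 2 h at room temperature, following 16 h exposure of VDR-bla cells to test compound plus 3 nM (final) 1alpha,25-dihydroxyvitamin D3 agonist at 37C.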

[9] = molecular target: Bile acid receptor (Homo sapiens) (UniProt Q96RI1); experiment: qHTS assay to identify small molecule antagonists of the farnesoid-X-receptor (FXR) signaling pathway (AID 743217; active means well fitted inhibition curve with a large enough effect in the signal ratio in the repeat runs, not every such curve was filed as active; the % refers to the signal ratio; further: potency means the concentration at half of the fitted maximal effect)
Summary of the method: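 Beta-lactamase reporter under UAS control in HEK 293T cells; compound exposure 16 h at 37 °C in the presence of chenodeoxycholic acid (50 uM final); signal from B/G FRET substrate after 2 h at room temperature.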

[10] = molecular target: Peroxisome proliferator-activated receptor delta (Homo sapiens) (UniProt Q03181); experiment: qHTS assay to identify small molecule antagonists of the peroxisome proliferator-activated receptor delta (PPARd) signaling pathway (AID 743215; active means well fitted inhibition curve with a large enough effect in the signal ratio in the repeat runs, not every such curve was filed as active; the % refers to the signal ratio; further: series mostly up to about 62 µM)
Summary of the method: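 Antagonist-mode beta-lactamase reporter screen: HEK293H cells with UAS-bla under PPARd control, stimulated by 300 nM L165041 (final) alongside test compound for 17 h at 37 C, then FRET fluorescence after 2 h substrate incubation.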

Measured: Potency

Bile acid receptor (Homo sapiens), sequence (Q96RI1 whole entry, looked up): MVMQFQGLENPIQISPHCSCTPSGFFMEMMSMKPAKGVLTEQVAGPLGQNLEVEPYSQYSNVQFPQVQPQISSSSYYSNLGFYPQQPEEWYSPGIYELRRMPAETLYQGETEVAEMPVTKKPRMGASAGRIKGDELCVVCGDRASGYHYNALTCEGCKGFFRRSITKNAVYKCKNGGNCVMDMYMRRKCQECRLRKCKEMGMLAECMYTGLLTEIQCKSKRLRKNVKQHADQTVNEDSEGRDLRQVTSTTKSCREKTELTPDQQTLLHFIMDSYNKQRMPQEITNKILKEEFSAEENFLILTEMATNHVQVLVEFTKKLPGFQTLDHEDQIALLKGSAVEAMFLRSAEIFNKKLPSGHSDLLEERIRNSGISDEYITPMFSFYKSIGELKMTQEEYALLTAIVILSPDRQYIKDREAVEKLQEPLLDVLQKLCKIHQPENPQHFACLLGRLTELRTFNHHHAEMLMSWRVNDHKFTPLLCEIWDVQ
Vitamin D3 receptor (Homo sapiens), sequence (P11473 whole entry, looked up): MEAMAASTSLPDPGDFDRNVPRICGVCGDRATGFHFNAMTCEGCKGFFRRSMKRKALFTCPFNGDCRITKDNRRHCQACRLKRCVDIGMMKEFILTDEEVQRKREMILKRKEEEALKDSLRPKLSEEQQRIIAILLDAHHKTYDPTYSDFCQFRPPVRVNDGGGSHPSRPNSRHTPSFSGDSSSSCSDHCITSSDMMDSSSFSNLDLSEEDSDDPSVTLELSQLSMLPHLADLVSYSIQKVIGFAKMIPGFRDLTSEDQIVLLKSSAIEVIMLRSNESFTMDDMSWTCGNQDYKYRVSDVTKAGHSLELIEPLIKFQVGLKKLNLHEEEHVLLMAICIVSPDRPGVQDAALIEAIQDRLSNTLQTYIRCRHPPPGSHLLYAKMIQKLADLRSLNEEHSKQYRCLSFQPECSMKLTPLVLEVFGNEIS
Peroxisome proliferator-activated receptor delta (Homo sapiens), sequence (Q03181 whole entry, looked up): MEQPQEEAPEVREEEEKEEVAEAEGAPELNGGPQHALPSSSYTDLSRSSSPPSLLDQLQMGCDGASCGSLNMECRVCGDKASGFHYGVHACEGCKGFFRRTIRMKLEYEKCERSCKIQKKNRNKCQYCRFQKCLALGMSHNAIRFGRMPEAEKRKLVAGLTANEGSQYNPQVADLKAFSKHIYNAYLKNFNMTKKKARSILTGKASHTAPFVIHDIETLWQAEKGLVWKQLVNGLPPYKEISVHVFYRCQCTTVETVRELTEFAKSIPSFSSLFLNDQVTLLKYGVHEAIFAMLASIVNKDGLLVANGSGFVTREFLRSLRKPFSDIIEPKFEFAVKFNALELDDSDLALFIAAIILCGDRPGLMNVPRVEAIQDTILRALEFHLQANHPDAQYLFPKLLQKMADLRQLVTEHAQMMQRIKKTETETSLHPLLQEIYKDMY

Cc1ccc2c(c1N)C(=O)c1ccccc1C2=O
inactive: [1] | [2] | [3] | [4] | [5] | [6]

O=C(O)C(F)(F)C(F)(F)C(F)(F)C(F)(F)C(F)(F)C(F)(F)C(F)(F)F
active: [1] 19.4 µM
inactive: [2] | [3] | [5] | [7] | [8] | [6]

CC(C)NC(C)C
inactive: [1] | [2] | [3] | [5] | [7] | [8] | [6]

CC(C)=CC1C(C(=O)OCc2coc(Cc3ccccc3)c2)C1(C)C (configuration not stated)
inactive: [1] | [2] | [9] | [3] | [4] | [5] | [8] | [6]

CCCCCCCCOC(=O)c1ccccc1C(=O)OCCCCCCCC
inactive: [1] | [2] | [9] | [3] | [4] | [5] | [7] | [8] | [6]

CCOc1cc(C=O)ccc1O
inactive: [1] | [2] | [3] | [5] | [7] | [8] | [6]

Brc1ccc(Oc2cc(Br)c(Br)cc2Br)c(Br)c1
inactive: [1] | [2] | [3] | [4] | [5] | [7] | [8]

C#C[C@]1(O)CC[C@H]2[C@@H]3CCC4=CC(=O)CC[C@]4(C)[C@H]3CC[C@@]21C
inactive: [1] | [2] | [9] | [3] | [4] | [5] | [6]

CCCCN(CC)c1c([N+](=O)[O-])cc(C(F)(F)F)cc1[N+](=O)[O-]
inactive: [1] | [2] | [3] | [5] | [8]

CCC(=O)O[C@H]1CC[C@H]2[C@@H]3CCC4=CC(=O)CC[C@]4(C)[C@H]3CC[C@]12C
inactive: [1] | [2] | [5]
54.9 µM (active) and inactive: [3]

CCN(N=O)C(N)=O
inactive: [1] | [2] | [9] | [3] | [4] | [5] | [7] | [8] | [6]

Nc1ccc(Cl)c(Cl)c1
inactive: [1] | [2] | [3] | [5] | [7] | [8]

C=CCN(CC=C)C(=O)C(Cl)Cl
inactive: [1] | [2] | [3] | [5] | [7] | [8]

C1=Cc2cccc3cccc1c23
inactive: [1] | [2] | [3] | [5] | [7] | [8] | [6]

CNC(=O)N(C)c1nnc(C(C)(C)C)s1
inactive: [1] | [2] | [3] | [5] | [8]

CC(O)CCO (configuration not stated)
inactive: [1] | [2] | [3] | [5] | [8] | [6]

CCCCCc1cc(O)cc(O)c1
inactive: [1] | [2] | [9] | [3] | [4] | [5] | [8] | [6]

O=C(NC(=O)c1c(F)cccc1F)Nc1ccc(Cl)cc1
inactive: [1] | [2] | [9] | [3] | [4] | [5] | [7] | [8] | [6]

C=CC(=O)OCCO
inactive: [1] | [2] | [3] | [5] | [7] | [8] | [6]

Nc1cccnc1
inactive: [1] | [2] | [9] | [3] | [4] | [5] | [6]

Cc1c(COC(=O)[C@@H]2[C@H](/C=C(\Cl)C(F)(F)F)C2(C)C)cccc1-c1ccccc1
inactive: [1] | [2] | [3] | [4] | [5] | [7] | [8] | [6]

Oc1ccc(-c2ccccc2)cc1
inactive: [1] | [2] | [9] | [3] | [4] | [5] | [8] | [6]

Nn1cnnc1
inactive: [1] | [2] | [3] | [5] | [7] | [8] | [6]

Nc1c(Cl)cc([N+](=O)[O-])cc1Cl
active: [3] 2.75 µM
inactive: [1] | [9] | [4] | [8] | [6]
inactive and 4.36 µM (active): [2] | [5]

CCOc1cc(Oc2ccc(C(F)(F)F)cc2Cl)ccc1[N+](=O)[O-]
inactive: [1] | [2] | [9] | [4] | [5]

c1ccc(-c2cccc(-c3ccccc3)c2)cc1
inactive: [2] | [9] | [3] | [4] | [5] | [6]

CNC(=O)Oc1cccc2c1OC(C)(C)O2
inactive: [2] | [9] | [3] | [4] | [5] | [7] | [6]

Cc1ccc(OP(=O)(Oc2ccc(C)cc2)Oc2ccc(C)cc2)cc1
inactive: [1] | [2] | [3] | [5] | [8] | [6]

CCOC(=S)S
active: [2] 29.3 µM
inactive: [9] | [3] | [5]

CC(C)Oc1cc(-n2nc(C(C)(C)C)oc2=O)c(Cl)cc1Cl
inactive: [4] | [7] | [8]
active: [6] 12.3 µM
inactive and 38.9 µM (active): [3]
inactive and 27.5 µM (active): [2]
inactive and 49 µM (active): [5]

CCC(C)c1cc([N+](=O)[O-])cc([N+](=O)[O-])c1O (configuration not stated)
inactive: [2] | [10] | [9] | [3] | [4] | [5] | [7] | [8] | [6]

C[C@]12CCC(=O)C(O)=C1CC[C@@H]1[C@@H]2CC[C@]2(C)C(=O)CC[C@@H]12
inactive: [2] | [3] | [5] | [7] | [8] | [6]

N#CCCCl
inactive: [2] | [3] | [5] | [7] | [8] | [6]

c1cc(OCC2CO2)ccc1Cc1ccc(OCC2CO2)cc1 (configuration not stated)
inactive: [2] | [9] | [3] | [4] | [5]

CCC(C)(C)c1ccc(O)cc1
inactive: [2] | [9] | [3] | [4] | [5] | [8]

COP(=S)(OC)Oc1cc(Cl)c(Cl)cc1Cl
inactive: [1] | [2] | [3] | [5] | [6]

CCCCNC(=O)n1c(NC(=O)OC)nc2ccccc21
inactive: [2] | [3] | [4] | [5] | [6]

CN(C)c1ccc(C(=O)c2ccc(N(C)C)cc2)cc1
inactive: [2] | [3] | [4] | [5] | [7] | [6]

Oc1c(Cl)c(Cl)c(Cl)c(Cl)c1Cl
inactive: [4] | [5] | [8]

Cc1cc(C)cc(C)c1
inactive: [2] | [3] | [5] | [8] | [6]

CCOP(=S)(OCC)O/N=C(\C#N)c1ccccc1
inactive: [1] | [10] | [9] | [3] | [4] | [5] | [8] | [6]

c1ccc(N=Nc2ccccc2)cc1
inactive: [2] | [3] | [5] | [8] | [6]

CCC(C)c1ccc(O)cc1 (configuration not stated)
inactive: [2] | [9] | [3] | [4] | [5] | [6]

C[C@]12CCC(=O)C[C@@H]1CC[C@@H]1[C@@H]2CC[C@]2(C)[C@@H](O)CC[C@@H]12
inactive: [3] | [6]

CCOCN(C(=O)CCl)c1c(C)cccc1CC
inactive: [2] | [5] | [7] | [8]

O=c1oc2ccccc2c(O)c1C(CC(O)c1ccc(-c2ccc(Br)cc2)cc1)c1ccccc1 (configuration not stated)
inactive: [2] | [9] | [3] | [5]

O=C1C=CC(=O)C=C1
inactive: [2] | [5]

CCCCC(CC)COC(=O)Cl (configuration not stated)
inactive: [2] | [9] | [3] | [4] | [5] | [7] | [8] | [6]

Cc1cccc(N)c1N
inactive: [9] | [3] | [4] | [5] | [6]

Cc1ccc(N)c(N)c1
inactive: [2] | [3] | [5] | [8] | [6]

C=C(C)[C@H]1Cc2c(ccc3c2O[C@@H]2COc4cc(OC)c(OC)cc4[C@@H]2C3=O)O1
active: [9] 0.75 µM
inactive: [1] | [3] | [4] | [5]

Oc1cc(Cl)c(Cl)cc1Cl
inactive: [2] | [3] | [5] | [6]

CCOC(=O)C(C)OC(=O)c1cc(Oc2ccc(C(F)(F)F)cc2Cl)ccc1[N+](=O)[O-] (configuration not stated)
inactive: [1] | [2] | [5]

S=C1NCCN1
inactive: [2] | [3] | [5] | [7] | [8]

Nc1ccc(-c2ccc(N)c(N)c2)cc1N
inactive: [1] | [9] | [3] | [4] | [5]

CCN(CC)C(=O)SCc1ccc(Cl)cc1
inactive: [2] | [9] | [4] | [5] | [7] | [8] | [6]

N#Cc1cc(Br)c(O)c(Br)c1
inactive: [1] | [10] | [9] | [4] | [5] | [6]

CCCCN(CCCC)N=O
inactive: [2] | [9] | [3] | [4] | [5]

Nc1ccc(Cl)cc1N
inactive and 43.6 µM (active): [6]
inactive: [2] | [3] | [5]

Nc1ccncc1
inactive: [1] | [3] | [5] | [8]

C=CCc1ccc2c(c1)OCO2
inactive: [2] | [3] | [5] | [7] | [8]

CC1(C)C(C=C(Cl)Cl)C1C(=O)OC(C#N)c1cccc(Oc2ccccc2)c1 (configuration not stated)
inactive: [2] | [3] | [5] | [8] | [6]

CCC(C)(c1ccc(O)cc1)c1ccc(O)cc1
inactive: [2] | [9] | [3] | [4] | [5] | [6]
